According to PubChem BioAssay AID485317 (Broad Institute, 2010):
“And” between values parts separate entries of the source, which are not always exact repeats. Identical values can stand only once. The whole screen tested about 290,000 compounds, of which about 11,000 (3.8%) were called active. The sample holds actives, similar compounds and a random draw of the others, so the mix is not that of the screen. Values without a mark were called inactive.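 Rule for the calls: active = mean replicate inhibition above about 79%, with every replicate also reaching it (limit read from the data); inconclusive = only one of the two criteria met; inactive = mean below limit and not every replicate reaching it.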

molecular target: FAD-linked sulfhydryl oxidase ALR (Homo sapiens) (UniProt P55789); experiment: ALR-catalysed DTT oxidation blockers – biochemical, H2O2 detection, HRP-luminol luminescence, single point, primary screen (AID 485317); conditions: purified ALR, hits give high values, concentration not given here
Sequence (P55789 whole entry, looked up): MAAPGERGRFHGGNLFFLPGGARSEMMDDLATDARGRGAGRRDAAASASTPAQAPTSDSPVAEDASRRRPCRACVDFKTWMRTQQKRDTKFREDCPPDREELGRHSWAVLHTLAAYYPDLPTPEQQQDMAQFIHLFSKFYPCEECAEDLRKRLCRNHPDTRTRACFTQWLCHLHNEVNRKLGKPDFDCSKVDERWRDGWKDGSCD

SMILES	inhibition
NS(=O)(=O)c1ccc(NC(=O)COC(=O)CCc2c[nH]c3ccccc23)cc1	23.6%
CC(NC(=O)Nc1ccccc1)C(c1cccs1)N1CCN(c2ccccc2)CC1 (stereo not drawn)	1.95%
COc1ccc(S(=O)(=O)NCc2cccnc2)cc1NC(=O)c1ccc(C)cc1	-2.4%
COc1ccc(-c2n[nH]c(C)c2-c2ccccc2OC)c(O)c1	94.9% (active)
CCOc1ccc(S(=O)(=O)Nc2ccc(OC)nc2)cc1	-0.795%
COc1ccc(/C(C)=N/NC(=O)c2ccc3nc[nH]c3c2)cc1	-6.54%
C=CCn1c(P(C)(=O)O)nc2ccccc21	-17.7% and -5.83%
CCc1nc(SCC(=O)Nc2ccccc2OC)n[nH]1	-18%
Cn1c(Nc2cccc(Cl)c2)nc2ccccc21	10.5%
O=C(COC(=O)C1CC2CCCC(C1)C2=O)NC(=O)c1ccccc1 (stereo not drawn)	1.09%
Cc1ccc(-c2nc(C)sc2CC(=O)OCC(=O)Nc2c(F)cccc2F)cc1	-7.76%
CCOc1ccc(-n2c(SCC(=O)OC)nc3sc4c(c3c2=O)CCN(C)C4)cc1	99.2% (active)
COc1ccc(-c2c(C#Cc3ccccc3)c3ccccc3n2C)cc1	-4.24%
CCOC(=O)c1c(-c2ccccc2)oc2cc(Br)c(O)cc12	13.2%
CN(C)/C=C1/Nc2ccccc2C1=O	31.9%
Oc1c(Br)cc(/C=N/NC(=S)NCC2CCCO2)cc1Br (stereo not drawn)	96.2% (active)
Cc1cccc(N2CCN(C(c3ccccc3)c3nnnn3CC3CCCO3)CC2)c1C (stereo not drawn)	-2.29%
COc1cccc(C(=O)OCC(=O)c2[nH]c(C)c(C(C)=O)c2C)c1	-3.4%
COc1ccc(-c2onc3ccc(C(C)=O)cc23)cc1	-6.5%
Cc1ccc(CCC(=O)Nc2ncc(Cc3cc(Cl)ccc3Cl)s2)o1	53.6%
COc1ccccc1C(=O)NC(=O)COC(=O)c1ccco1	-0.0405%
O=C(C1=C(O)C(=O)N(c2ncccn2)C1c1cccs1)c1ccco1 (stereo not drawn)	21.9%
O=C(Nc1ccc2c(c1)OCCO2)C1CCCN(c2ncccn2)C1 (stereo not drawn)	-3.09%
CCC(=O)N1CCc2cc(S(=O)(=O)CCC(=O)N3CCN(c4ccccc4F)CC3)ccc21	5.15%

SMILES	inhibition
COc1ccc(CC(=O)NC(C)CCc2ccccc2)cc1 (stereo not drawn)	-14.5%
O=S1(=O)CC/C(=N\Nc2ccc(F)cc2)c2ccsc21	98.3% (active)
Cc1ccc(S(=O)(=O)N2CCN(C(=O)c3ccccc3-c3nc4ccccc4s3)CC2)c(C)c1	-15.3%
CN(CC(=O)NCCc1ccc(S(N)(=O)=O)cc1)CC(=O)Nc1ccc(F)c(F)c1F	-4.6%
Cc1noc(C)c1NC(=O)Nc1cccc2c1O[C@H](CN(C)S(=O)(=O)c1c(C)noc1C)[C@@H](C)CN([C@H](C)CO)C2=O	1.87%
COc1ccccc1N(CC(=O)Nc1ccc(C)cc1Cl)S(=O)(=O)c1cccs1	-3.47%
S=c1[nH]nc(-c2ccco2)n1/N=C/c1ccccc1	94.9% (active)
CC1CCN(C(=O)c2ccc(CSc3ccc(Cl)cc3)cc2)CC1	-6.8%
Cc1ccc(N2NC(=O)/C(=C/C=C/c3ccco3)C2=O)cc1C	97.4% (active)
COc1ccc(C(=O)NCc2nnc(SCC(=O)Nc3cccc(OC)c3)o2)cc1	-14.1%
COc1ccc(-c2csc(Nc3ccc(O)cc3)n2)cc1	74.3%
COc1ccccc1C(=O)OCC(=O)Nc1cccc(S(=O)(=O)NC2=NCCCCC2)c1	14.6%
Cc1onc(-c2ccccc2)c1C(=O)NNC(=S)NC(=O)c1ccc(F)cc1	93.4% (active)
O=C(O)c1cccc(S(=O)(=O)Nc2ccc(O)cc2Sc2nc3ccccc3s2)c1	98.9% (active)
Cc1ccc(NC(=O)CN2CCC3(O)CCCCC3C2c2ccc3c(c2)OCO3)c(C)c1 (stereo not drawn)	6.21%
Oc1ccc(/C=N/NC2=NCCCCC2)c(O)c1	81.4% (active)
CCCN(CC(=O)Nc1ccccc1C)C(=O)c1ccc2[nH]c3c(c2c1)CC(C)CC3 (stereo not drawn)	-1.42%
Cn1c(Cc2cccc3ccccc23)nnc1SCC(=O)N1CCN(c2cccc(Cl)c2)CC1	-3.36%
OCCNc1nc(Nc2ccc(Cl)c(Cl)c2)nc2ccccc12	19.6%
CN(c1ccccc1)S(=O)(=O)c1cc(C(=O)Nc2nc3ccccc3[nH]2)ccc1Cl	94.8% (active)
Cc1ccc(NNC(=O)C2CCC2)cc1C	98.5% (active)
COc1ccc(CNC2CCCCC2)cc1	-5.38%
Cc1ccc(S(=O)(=O)N2CCN(C(=O)Cc3sc(C)nc3-c3ccc(F)cc3)CC2)c(C)c1	-12.2%
Cc1ccc(NC(=O)C(C)OC(=O)Cc2c[nH]c3ccccc23)cc1S(=O)(=O)N1CCOCC1 (stereo not drawn)	-3.03%

SMILES	inhibition
COc1ccc(-c2nc(CS(=O)CC(=O)NCc3ccccc3)c(C)o2)cc1OC (stereo not drawn)	98.9% (active)
O=C(Nc1ncccc1O)c1ccc(S(=O)(=O)N2CCCCCC2)cc1	-12.4%
O=C(COC(=O)c1ccc(O)cc1O)c1ccc2c(c1)OCCO2	9.5%
Cc1cccc(N2C(=O)SC(N(CC(=O)O)c3cccc(C)c3)C2=O)c1 (stereo not drawn)	98.6% (active)
O=C(CCc1nc(-c2ccccc2)no1)Nc1cccc(C(=O)NC2CC2)c1	28.1%
CCN(C(=O)COC(=O)/C=C/c1nc2ccccc2s1)C1CCS(=O)(=O)C1 (stereo not drawn)	94.6% (active)
Cc1ccsc1C(=O)NNC(=O)COc1ccc(Br)cc1	-3.21%
Cc1cc(C)c(NC(=O)CSc2nc3ccncc3[nH]2)c(C)c1	0.095%
Cc1ccc(NC(=O)CSc2nn3c(=O)c(C)nnc3s2)cc1Cl	98.9% (active)
CC1CCC(NC(=O)CNC(=O)c2ccc3ccccc3c2)CC1 (stereo not drawn)	-7.47%
COc1ccc(C)cc1NC(=O)c1cc(-c2ccccc2)nc2c1cnn2C(C)C	-1.17%
CC(=O)c1ccc(NC(=O)CSC(=S)N2CCCC2)cc1	92.8% (active)
CCN(CC(=O)Nc1cc(Cl)ccc1C)C(=O)Cn1c(=O)cnc2ccccc21	0.937%
O=C(COC(=O)c1ccco1)Nc1ccc(Cl)cn1	-2.69%
Cc1cccc(NC(=O)CSc2nc3[nH]ncc3c(=O)[nH]2)c1	1.74%
CC/C(O)=N\S(=O)(=O)c1ccc(N=NN(C)C)cc1	-19.2%
Cc1nc2c(-c3ccc(F)cc3)c(C)nn2c(C)c1CCC(=O)N1CCN(c2ccccn2)CC1	-13.5%
CCN1CCN(Cc2nc3c(c(=O)n(C)c(=O)n3C)n2CC(=O)c2ccccc2)CC1	98.2% (active)
O=C(Nc1ccccc1)Nc1ccccc1C(=O)NCc1ccco1	-2.76%
Cc1cccc(CSc2nc3c(c(=O)n2C)SCC3)c1	99% (active)
Cc1nc(NNC(=O)c2ccccc2)cc(-c2ccccc2)n1	90.8% (active)
CC(=O)Nc1cccc(C(=O)OCC(=O)c2ccc3c(c2)OCO3)c1	-2.29%
Cc1nc2nc(SCC(=O)Nc3cccc(F)c3)[nH]c2cc1Br	-13.2%
COCC(=O)N=Nc1c(O)[nH]c2ccccc12	-3.07%

SMILES	inhibition
CCCCCN(C(=O)CCC(=O)OCC(=O)NC1CCC(C)CC1)c1c(N)n(CCCC)c(=O)[nH]c1=O (stereo not drawn)	-10.8%
Cc1ccc(NC(=O)COC(=O)C2CC2)cc1S(=O)(=O)N1CCOCC1	3.43%
CC(C)CN(C(=O)COC(=O)c1ccc2ccccc2c1)c1c(N)n(Cc2ccccc2)c(=O)[nH]c1=O	1.44%
Cc1ccc2nc(C)cc(N/N=C/c3ccc(F)cc3)c2c1	68.2%
Cc1cc(OCCCCOc2ccc(C#N)cc2)ccc1[N+](=O)[O-]	3.02%
CCc1ccc2nc(Nc3ncc(C(C)=O)c(C)n3)nc(C)c2c1	-4.9%
Cc1cc(=O)[nH]c(SCc2ccc(Cl)cc2)n1	-9.56%
Cc1ccc(OCC(=O)N2CCN(S(=O)(=O)c3ccc(Cl)s3)CC2)cc1C	-2.26%
COc1cc(C(=S)NC2CCCCC2)ccc1O	98.5% (active)
O=C(COC(=O)/C=C/c1cccc(Cl)c1)NCc1cccs1	-15.2%
COc1ccc(C(=O)NC2CC(C)(C)Cc3c2cnn3-c2ccccc2)c(OC)c1 (stereo not drawn)	0.864%
CCN(CCCNC(=O)CCn1c(=O)[nH]c2ccsc2c1=O)c1ccccc1	99.3% (active)
c1ccc2c(CCN3CCNC[C@H]3Cc3cccc4ccccc34)cccc2c1	-14.6%
Cc1cccc(NC(=S)N2CCC(c3nc4ccccc4s3)CC2)c1	-3.53%
COc1cccc(C(=O)CC(=O)C(=O)Nc2ccc([N+](=O)[O-])cc2C)c1	7.39%
Cc1ccc(OCC(=O)Nc2ccccc2C(=O)NC2CC2)cc1	-2.04%
CC(=O)c1c(OCC(=O)N(C)C2CCCCC2)ccc2c(C)cc(=O)oc12	-4.49%
CC(C)NC(=O)c1ccc(Sc2ccccc2)c([N+](=O)[O-])c1	5.17%
Cn1c(SCC(=O)N2CCCCC2)nc2c(c1=O)SCC2	-0.76%
Cc1ccc(S(=O)(=O)NC[C@H]2O[C@@H](n3cnc4c(N)ncnc43)[C@H](O)[C@@H]2O)s1	1.77%
CN(C)C(=O)c1ccc(NC(=O)COC(=O)c2cc3c(s2)CCCCC3)cc1	-2.4%
